This passage reports Potency results from PubChem BioAssay (Tox21).

Records with an inconclusive call do not appear. Entries that show only a call come without a potency. Activity calls are given as the source filed them. The call rests on the fitted dose curve; in most records, active means well fitted cell-killing curve with a large enough effect in the repeat runs; inconclusive means weak or mixed curves, or effect the other way; inactive means no such curve, though single readings can be large or run the other way.
Potency means the concentration at half of the fitted maximal effect.

This assay can be described thus: qHTS assay to identify small molecule antagonists of the thyroid receptor (TR) signaling pathway - cell viability counter screen (AID 743064). Further: nearly all actives have a fitted effect of over 50% in size. The following applies: GH3.TRE-Luc viability, CellTiter-Fluor, 24 h; series mostly up to 70.3 µM. The source says: National Center for Advancing Translational Sciences [NCATS]
NIH Chemical Genomics Center [NCGC]
U.S. Environmental Protection Agency [EPA]
National Institutes of Environmental Health Sciences [NIEHS]
National Toxicology Program [NTP]
U.S. Food and Drug Administration [FDA]
Thyroid receptor (TR), a nuclear hormone receptor, plays an important role in development, proliferation, differentiation, metabolism, brain function, and cardiovascular system. […] To profile the Tox21 10K compound library in TR signaling, a cell-based GH3-TRE-Luc assay (GH3.TRE-Luc cell line, developed by the laboratory of Dr. Albertinka J. Murk, Wageningen University) was used to measure the inhibition of TR. GH3 (rat pituitary tumor) cells stably expressing a TR activity sensor consisting of two TR response elements and a luciferase reporter gene. The cytotoxicity of the Tox21 compound library against the GH3.TRE-Luc cell line was tested in parallel by measuring the cell viability using CellTiter-Fluor assay (Promega, Madison, WI) in the same wells.
Tox21 Assay Protocol Summary:
GH3.TRE-Luc cells were dispensed at 1500 cells/4 uL/well into 1536-well white solid bottom plates using a Multidrop Combi dispenser (Thermo Fisher Scientific Inc., Waltham, MA). After the assay plates were incubated at 37 C for 4 hours, 23 nL of library compound or DMSO controls was transferred to the assay plates by a pintool station (Kalypsys, San Diego, CA), followed by addition of 1 ul of T3 (1 nM, final concentration in the wells) to stimulate TR transactivation. The assay plates were incubated at 37 C for 23.5 h, and then 1 uL of CellTiter-Fluor reagent (Promega, Madision, WI) of measuring cytotoxicity was added to each well using a Bioraptr Flying Reagent Dispenser (FRD) workstation (Beckman Coulter, Indianapolis, IN, USA). The plates were incubated at 37C and 5% CO2 for additional 30 min, and fluorescence intensity was measured by a ViewLux plate reader (PerkinElmer, Shelton, CT).
A general note: Quantitative high-throughput screening tests each substance at several concentrations.
As for `Cc1ccc(N(CCO)CCO)cc1`, the Potency result is “inactive”. The same measure for `O=C(NS(=O)(=O)/C=C/c1ccccc1)c1ccc(F)cc1Cl`: “inactive”; for `[Cl][Nd]([Cl])[Cl]`: “inactive”; for `Cc1c(C2(c3cc(Br)c(O)c(Br)c3C)OS(=O)(=O)c3ccccc32)cc(Br)c(O)c1Br`: 42 µM (active). The same measure for `CC(CO)(CO)C(=O)O`: “inactive”; for `CC1=C2[C@@H]([C@H](C)CC[C@H]2/C=C(\C)C(=O)O)[C@H](O)C1`: “inactive”. The same measure for `C[C@@H]1C[C@H]2[C@@H]3CCC4=CC(=O)C=C[C@]4(C)[C@@]3(F)[C@@H](O)C[C@]2(C)[C@@]1(O)C(=O)COP(=O)(O)O`: “inactive”; for `SCCc1cnccn1`: “inactive”; for `NC(=O)CCCCC(N)=O`: “inactive”. For `CCCCCCC(CO)CCCC` (stereo not given), the Potency entry is “inactive”.

With `Cc1cccc2sc(N)nc12`, the Potency result was “inactive”.

For the compound `Nc1nc2ccc(OC(F)(F)F)cc2s1`, the Potency entry is “inactive”. `CCCCCCOC(=O)CCCCC`: the Potency entry is “inactive”.

`CC(=O)OCCC(C)CC(C)(C)C` (stereo not given): the Potency entry was “inactive”. As for `COC(C)(C)OC`, the Potency entry is “inactive”.

For `CCCCCCCCCCCCCOC(=O)CCSCCC(=O)OCCCCCCCCCCCCC`, the Potency result was “inactive”. For `CC(=O)OC(C)C[N+](C)(C)C` (stereo not given), the Potency entry was “inactive”.

As to `Nc1cccc2c(N)cccc12`, the Potency entry is “inactive”. On to `Cc1cn([C@H]2C[C@H](F)[C@@H](CO)O2)c(=O)[nH]c1=O`, for which the Potency entry is “inactive”. The same measure for `CC(C(=O)O)c1ccc(C(=O)c2cccs2)cc1` (stereo not given): “inactive”; for `C=CCOC(=O)COCCC(C)C`: “inactive”.

With `CC(=O)OCCC1CCCCC1`, the Potency entry is “inactive”.

With `O[C@@H](CNC[C@H](O)[C@H]1CCc2cc(F)ccc2O1)[C@@H]1CCc2cc(F)ccc2O1`, the Potency was 10.6 µM (active). Regarding `O=C1CC[C@@H](C(=O)O)N1`, the Potency entry is “inactive”. As for `CN1CCCN(C(c2ccccc2)c2ccc(Cl)cc2)CC1` (stereo not given), the Potency is 6.68 µM (active). As to `O=C1OC(=O)c2c(Br)c(Br)c(Br)c(Br)c21`, the Potency entry is “inactive”. To `C=CC(=O)NC(C)C` belongs “inactive”; to `O=C(O)CCS`, “inactive”. The same measure for `O=C(c1ccccc1)C1CCC1`: “inactive”; for `Nc1ccc(F)cc1`: “inactive”. To `CSSc1ccoc1C` belongs “inactive”.

As to `C=CC(=O)O`, the Potency result is “inactive”. The same measure for `COc1ccc(N)c([N+](=O)[O-])c1`: “inactive”; for `CCO[Si](C)(CCCOCC1CO1)OCC` (stereo not given): “inactive”. The same measure for `O=NN(CCCl)C(=O)NCCCl`: “inactive”. To `CCN(Cc1cccc(S(=O)(=O)O)c1)c1ccc(C(=C2C=CC(=[N+](CC)Cc3cccc(S(=O)(=O)O)c3)C=C2)c2ccc(O)cc2S(=O)(=O)[O-])cc1` belongs 37.1 µM (active); to `COc1ccc(CCN(C)CCCN2CCc3cc(OC)c(OC)cc3CC2=O)cc1OC`, “inactive”; to `CCSC(=O)N(CC)CC`, “inactive”. For `CC(=O)NCCO`, the Potency entry is “inactive”.

For the compound `CC(C)c1ccc(C(=O)N=C(N)N)cc1S(C)(=O)=O`, the Potency result was “inactive”.
